# BJeLR lethal: MLPCN primary cell-based screen for lethality selective to Ras in HRASV12 cells | BJeLR (HRASV12) viability, CellTiter-Glo ATP luminescence, 48 h | inhibition, % (test concentration not listed) | 0.17% of 300,000 active | AID 1554, 2009; in the data active means inhibition above about 50%; inconclusive means no clear call, values can overlap the other calls
# BoNT F protease: BoNT/F light chain protease inhibitors, primary screen, biochemical, flow cytometry, MLPCN library. Multiplex microsphere protease cleavage assay. Botulinum neurotoxin type F light chain protease (Clostridium botulinum). AID 588497, 2011. inhibition, % at 10 µM. 0.22% of 360,000 active; in the data active means inhibition above about 35%, passing the limit was not always enough; inconclusive means no clear call, values can overlap the other calls; further: plate controls were buffer without enzyme for full effect and enzyme alone for no effect
# Autofluor counter: compound fluorescence in toxin protease inhibitor counterscreen | 3.1% of 360,000 active | AID 624483 | fluorescence intensity (no concentration beside the values) | compound autofluorescence counterscreen, microsphere flow cytometry; active compounds read high; in the data active means fluorescence intensity above about 16000; inconclusive means no clear call, values can overlap the other calls
# SARS 3CLpro inh: SARS-CoV 3CLpro protease inhibitors, primary screen, biochemical, quenched FRET; inhibition, % at 6 µM; 0.14% of 290,000 active; recombinant SARS-CoV 3CLpro, quenched FRET peptide cleavage; Replicase polyprotein 1ab (Severe acute respiratory syndrome coronavirus), P0C6X7; in the data active means inhibition above about 12%
# BoNT A protease: BoNT/A light chain protease inhibitors, primary screen, biochemical, flow cytometry, MLPCN library; multiplex microsphere protease substrate cleavage; inhibition, % at 10 µM; 0.17% of 360,000 active; Botulinum neurotoxin type A light chain protease (Clostridium botulinum A str. ATCC 3502); further: plate controls were buffer without enzyme for full effect and enzyme alone for no effect
# Anthrax LF prot: Bacillus anthracis LF protease inhibitors, primary screen, biochemical, multiplex microsphere, MLPCN library; 0.12% of 360,000 active; Lethal factor (Bacillus anthracis), P15917; inhibition, % at 10 µM; AID 588501, 2011; multiplex microsphere protease cleavage assay; further: plate controls were buffer without enzyme for full effect and enzyme alone for no effect
# The depositor's hits bear a star; ? = inconclusive; / = no result given. This is a sample that favours compounds with a hit; in the whole collection about 3.6% have one here. Unless noted, no stated cut-off is given here; in the data, active means inhibition above about 30%; inconclusive means no clear call, values can overlap the other calls; inactive means below that.
SMILES,BJeLR lethal,BoNT F protease,Autofluor counter,SARS 3CLpro inh,BoNT A protease,Anthrax LF prot
O=C(CN1CCC(NC(=O)c2ccc(F)cc2)CC1)NCc1ccccc1F,4,-4,17206*,-2,-2,-1
COc1ccc(C(C)(O)c2nc(-c3ccccc3C)cs2)cc1 (configuration not stated),/,-8,3624,/,0,-4
C[C@H](CO)N1C[C@H](C)[C@@H](CN(C)S(C)(=O)=O)Oc2ccc(N(C)C)cc2C1=O,/,-6,3870,/,0,0
O=C1/C(=C/c2cccnc2)Oc2cc(OS(=O)(=O)c3ccc(Cl)cc3)ccc21,-6,6,21029*,0,4,2
CCOC(=O)Cn1nnnc1CN(Cc1cccs1)Cc1cc2cc(C)ccc2[nH]c1=O,-6,19,16529*,1,16,-15
COc1ccc(C(=O)N2CCN(S(=O)(=O)c3ccc(C)cc3)CC2)cc1S(=O)(=O)N1CCOCC1,12,-7,4445,1,0,-1
O=C(CN1C(=O)c2ccccc2C1=O)Nc1sc2c(c1C(=O)NCC1CCCO1)CCC2 (configuration not stated),8,-1,22614*,2,0,0
Cc1csc2nc(O)c(C(=O)NC3CCCCCC3)c(=O)n12,6,-81,18119*,/,-49,-16
Cc1nc2cc3ccccc3cc2n1C,-19,-3,2583,-4,0,0
Oc1ccc(Cl)cc1CNCC1CCCO1 (configuration not stated),-1,-7,20694*,-2,-4,-2
Cc1ccc(-c2csc(Cc3nc(-c4cc5ccccc5oc4=O)cs3)n2)cc1,10,5,7025,-2,6,2
Cc1ccc(C(=O)NNC(=O)CSc2nnc3c(n2)[nH]c2ccc(F)cc23)cc1,-5,0,9867,2,0,-9
S=C(NCCc1ccccc1)N/N=C/c1c(Cl)cccc1Cl,-17,-7,2534,0,-1,0
COc1ccccc1NC(=O)C1CCN(c2ncccn2)CC1,4,-2,21787*,4,-1,-3
CCC(C)c1ccc(NC(=O)CC(C)=O)cc1 (configuration not stated),-5,-3,22794*,-4,?,-2
Cc1ccc(S(=O)(=O)N2CCN(S(=O)(=O)N3CCOCC3)CC2)cc1C,3,4,16305*,5,0,-3
CC1(NC(=O)c2cc(S(=O)(=O)N3CCCCC3)ccc2Cl)CCS(=O)(=O)C1 (configuration not stated),5,-1,24171*,1,-2,0
[O-]c1n[n+](-c2ccc(Cl)cc2Cl)cc2ccccc12,9,11,3418,-1,1,-8
Cc1cc(C)c2c(C)nn(C3CCCCC3)c2n1,9,0,16323*,2,?,-4
O=C(c1ccc(CS(=O)(=O)c2cccc(C(F)(F)F)c2)o1)N1CCN(c2ccccn2)CC1,-3,-4,23435*,2,?,0
CCOc1cc(C(=O)NC2CCCCCCC2)cc(OCC)c1OCC,-5,0,6146,/,0,-1
COCCNC(=O)c1ccc(CS(=O)(=O)c2ccccc2C)o1,-1,24,3145,-11,0,-11
c1ccc(-c2noc(-c3ccc4c(c3)OCO4)n2)nc1,92*,-7,10205,-1,0,0
COc1c(Cl)cc(C(=O)O)cc1Cl,5,4,5460,/,0,-1
O=C(c1cccc(F)c1)N1CCCC(C(=O)N2CCCCCC2)C1 (configuration not stated),2,29,3369,1,-1,14
CCN(CC)C(=O)Nc1ccc(Br)cc1,5,-3,4442,0,-1,-4
COc1cc(OC)cc(C(=O)NC2CCSC2=O)c1 (configuration not stated),5,-4,17088*,-9,-1,-2
C[C@H]1CN([C@@H](C)CO)C(=O)c2cc(Br)cnc2O[C@H]1CN(C)C(=O)Cc1ccccn1,/,-6,2808,/,0,-2
O=C(CCCN1C(=O)C(c2ccccc2)Oc2cccnc21)Nc1ccccc1Cl (configuration not stated),6,-3,5502,-4,-2,3

# High-throughput results from PubChem BioAssay.
